# Assay outcomes: PubChem BioAssay, National Center for Advancing Translational Sciences (NCATS)
# Compounds with a hit are over-represented: about 21% of the library has one in this group of screens.
# Pf growth 48h: Primary qHTS for delayed death inhibitors of the malarial parasite plastid, 48 hour incubation | P. falciparum luciferase growth in erythrocytes, 48 h | Potency, µM (top dose mostly 28.7 µM), for inactives: top-dose activity change, negative = inhibition, usual class: inhibitors | 310,000 compounds, 5.9% hits; active = well fitted inhibition curve with a large enough effect; inconclusive = small, poorly fitted or top-dose-only effect, or another doubt; inactive = no such curve, though single readings can be large or run the other way; also: potency is read from the fitted curve at half-maximal effect; % is scaled to controls: 0 for no effect and ±100 for the full control effect
#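 Erythrocytes infected with P. falciparum carrying an integrated firefly luciferase reporter (2% hematocrit, 0.1% parasitemia final) were exposed to compounds in RPMI 1640 with 0.5% Albumax at 37 C, 5% CO2. Growth inhibition was scored as reduced luminescence.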
# SARS PLpro yeast: qHTS of Yeast-based Assay for SARS-CoV PLP; Potency, µM (titrated, usually from 32.9 µM), without a hit: at the top dose activity, positive = growth rescue, usual class: activators; 330,000 compounds, 0.19% hits; S. cerevisiae expressing SARS-CoV PLpro, growth rescue; AID 485353, 2010; also: potency is read from the fitted curve at half-maximal effect; 0% is about no effect; nearly all actives have a fitted effect of over 55% in size
# NS1 function inh: qHTS Assay for Inhibitors of Influenza NS1 Protein Function; Potency, µM (doses to about 46.1 µM), inactives show at the highest dose activity, positive = more growth; 270,000 compounds, 0.4% hits; also: potency is read from the fitted curve at half-maximal effect; actives are rising curves; nearly all actives have a fitted effect of over 50% in size
#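 A cell-based growth assay was used: compounds that relieve NS1-induced slow growth of budding yeast raise OD600. Assay medium was yeast nitrogen base with ammonium sulphate and -URA supplement, pH 6.0, with 2% galactose.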
# Pf growth 96h: Primary qHTS for delayed death inhibitors of the malarial parasite plastid, 96 hour incubation; 320,000 compounds, 6.9% hits; Potency, µM (doses to about 28.7 µM), inactives show at the highest dose activity change, negative = inhibition, hits mostly inhibitors; P. falciparum luciferase reporter growth, 96 h; active = well fitted inhibition curve with a large enough effect; inconclusive = small, poorly fitted or top-dose-only effect, or another doubt; inactive = no such curve, though single readings can be large or run the other way; also: potency is read from the fitted curve at half-maximal effect; % is scaled to controls: 0 for no effect and ±100 for the full control effect
#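 Erythrocytes infected with luciferase-expressing P. falciparum were dispensed at 2% hematocrit and 0.05% parasitemia (final), then incubated with compounds 96 hours at 37 C in 5% CO2. Luminescence after detection reagent addition reported growth.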
# Shiga toxin inh: A qHTS for Small Molecule Inhibitors of Shiga Toxin; inhibition, % at 38.7 µM; Vero cells, Shiga toxin protein synthesis inhibition reporter; 290,000 compounds, 9.2% hits; AID 2315, 2010; in the data active = inhibition mostly above about 28%, no sharp cut-off; inactive = mostly below about 43%; also: 0% is about no effect
# CHX counter: Cycloheximide Counterscreen for Small Molecule Inhibitors of Shiga Toxin; cell reporter, cycloheximide protein synthesis inhibition counterscreen; max response, %; 300,000 compounds, 12% hits; in the data active = max response mostly above about 13%, no sharp cut-off; inactive = mostly below about 14%; also: read at 38.3 µM for the half of the compounds with a filed dose; 0% is about no effect
# * = called active by the depositor; i = inactive; ? = inconclusive; nt = not tested or not shown. Unless noted, calls follow the shape of the full dose curve.
SMILES,Pf growth 48h,SARS PLpro yeast,NS1 function inh,Pf growth 96h,Shiga toxin inh,CHX counter
CCCCNC(=O)COC(=O)c1c2c(nc3ccccc13)/C(=C/c1cccs1)CC2,-24.8%,-19.4%,?,?,103.6*,51.8*
COc1ccc(CN(C(=O)/C=C/c2ccco2)C2CCS(=O)(=O)C2)cc1OC (stereo not drawn),11.6%,-10.9%,7.3%,36.8%,-4.3,-3.8
CC(C)CN(C(=O)CSc1nc2ccccc2c(=O)n1C)C1CCS(=O)(=O)C1 (stereo not drawn),?,?,nt,-83.1%,nt,nt
CCn1c(C)nc2cc(C(=O)NNC(=O)CCC3CCCC3)ccc21,13.3%,28.4%,-8.0%,28.5%,2.0,-0.2
CCOC(=O)N1CCN(C(=O)c2ccc(NC(=O)c3ccc(C)cc3)cc2)CC1,?,-0.1%,-3.2%,nt,33.8,31.4*
CCN1C(=NCc2cc(OC)c(OC)c(OC)c2)N[C@@H](c2ccccc2)C(C(=O)OC)=C1C,-22.7%,-5.2%,-0.9%,4.65µM*,-4.6,-2.4
O=C(COc1ccc(Cl)cc1)NCc1ccc(F)cc1,-7.3%,-7.1%,-55.6%,-3.6%,-3.6,-0.6
CCN1C(=O)[C@H]2[C@@H](c3ccc(C)cc3)N3C(=O)N(c4cccc(Cl)c4)C(=O)[C@@]3(CC(C)C)[C@H]2C1=O,?,-4.0%,nt,8.28µM*,nt,nt
O=C(NN(C(=O)C1CC1)c1nc2ccccc2s1)C1CC1,27.1%,22.2%,?,4.15µM*,59.7*,45.7*
CCOC(=O)c1cccc(COC(=O)c2cccc(-c3nnc(-c4ccccc4)o3)c2)c1,121.5%,15.2%,2.3%,5.4%,77.9*,46.1*
CCN(CC)CCCNC(=O)C1CCN(c2ncnc3c2sc2cccc(F)c23)CC1,?,-0.1%,7.0%,1.85µM*,2.6,-1.3
CCOC(=O)N1CCN(C(=O)C(CC(C)C)NS(=O)(=O)c2ccc(C)cc2)CC1 (stereo not drawn),-13.4%,-1.5%,nt,0.1%,nt,nt
COc1ccc2[nH]cc(C(=O)CN3CCCC(C)C3)c2c1 (stereo not drawn),-6.4%,-2.2%,4.9%,22.5%,14.8,-1.3
O=C(COc1ccccc1[N+](=O)[O-])Nc1ccc(N2CCN(C(=O)c3cccs3)CC2)cc1,10.4µM*,0.7%,4.8%,-28.9%,14.6,-2.4
COc1ccccc1C(=O)NC(=S)Nc1cccnc1Cl,243.7%,-22.8%,-7.2%,-16.8%,23.8,17.5*
Cc1cccc(C(C(N)=O)c2ncc(C(F)(F)F)cc2Cl)c1 (stereo not drawn),-18.7%,0.0%,3.6%,3.2%,-14.3,-2.6
COc1cc(S(=O)(=O)n2nnc3ccccc32)c(OC)cc1Cl,0.0%,3.7%,-35.2%,9.28µM*,-2.8,-3.4
CCOc1ccc2nc(NC(=O)C3CCCN(S(=O)(=O)c4c(C)noc4C)C3)sc2c1 (stereo not drawn),?,-1.8%,-74.7%,13.1µM*,28.1*,25.4*
Cc1cc(Br)c(NC(=O)c2c(-c3c(Cl)cccc3Cl)noc2C)c(Br)c1,10.4µM*,-1.5%,3.5%,5.86µM*,-2.2,1.3
C=CCN1C(=O)C(CC(=O)Nc2ccc(OC)cc2)SC1=Nc1ccc(S(N)(=O)=O)cc1 (stereo not drawn),19.1%,6.1%,nt,24.6%,-4.0,-2.6
COC(=O)C1=C(c2ccc(OC)c(OC)c2)C[C@@H]2CC[C@H]1N2C(=O)NCCOc1ccccc1Cl,?,1.3%,nt,?,nt,nt
Cc1cc(C(=O)NC2CCCc3c2cnn3-c2ccc(C(C)(C)C)cc2)nn1C (stereo not drawn),-19.4%,-5.0%,-45.1%,18.4%,-22.9,-1.2
CCOc1cc(/C=C2\N=C3CCCCCN3C2=O)ccc1O,94.3%,-4.1%,1.5%,-1.5%,97.2*,35.9*
COc1ccccc1NC(=O)Nc1ccccc1C(N)=O,34.8%,1.0%,-2.1%,37.1%,19.2,18.5
O=C1CC2(CCCC2)C(=O)N1CN1CCN(S(=O)(=O)c2ccc(Cl)c(Cl)c2)CC1,5.8%,3.4%,nt,-9.2%,nt,nt
SMILES,Pf growth 48h,SARS PLpro yeast,NS1 function inh,Pf growth 96h,Shiga toxin inh,CHX counter
N=c1n(CCN2CCOCC2)c2ccccc2n1CC(=O)c1ccc(Cl)c(Cl)c1,11.7µM*,-25.5%,-163.0%,0.465µM*,10.6,24.0*
CCCNC(=O)COC(=O)c1cc2c(=O)n3ccccc3nc2s1,45.2%,3.3%,5.8%,57.4%,16.7,15.2
Cc1ccccc1C(=O)Nc1ccccc1C(=O)N1CCC(C)CC1,25.0%,-0.5%,6.3%,43.0%,-4.9,-6.4
COc1ccc(-n2ccnc2)cc1,20.6%,-1.5%,3.5%,-2.6%,-9.1,-1.7
O=C(CSc1nnc(-c2ccco2)o1)c1ccccc1Cl,4.3%,-1.8%,-3.8%,-11.9%,31.1,16.8*
CCOc1ccc(NC(=S)N(Cc2ccc(N(C)C)cc2)Cc2ccco2)cc1,?,-8.3%,-29.6%,-0.5%,30.4*,16.2*
CCOc1ccc(C(=O)NCCc2cnc[nH]2)cc1,34.0%,0.0%,-2.8%,45.8%,22.4,13.3
CCn1cc(S(=O)(=O)CC(=O)Nc2ccc(C)cc2)c2ccccc21,5.6%,7.2%,-4.8%,2.62µM*,-10.7,-0.3
CC(C)OC(=O)c1ccc(COC(=O)c2cccc(-c3nnc(-c4ccccc4)o3)c2)cc1,79.9%,-5.3%,-1.2%,?,31.8,17.1*
CCN(CC)S(=O)(=O)c1ccc(N2CCOCC2)c(NC(=O)C(=O)c2c(-c3ccccc3)cc3ccccn23)c1,6.57µM*,-23.9%,2.3%,nt,-14.8,-2.0
O=C(Nc1nn[nH]n1)C12CC3CC(CC(C3)C1)C2,-1.5%,14.2%,10.6%,nt,31.7,-4.6
CCCN(C(=O)CSc1n[nH]c(-c2ccc(OC)cc2)n1)c1c(N)n(Cc2ccccc2)c(=O)[nH]c1=O,-2.0%,3.4%,nt,3.7%,nt,nt
O=C(CC1CCCCC1)NCc1ccc(Cl)cc1,47.9%,1.6%,7.0%,?,nt,27.2*
CC(=O)Nc1ccc(NC(=O)COC(=O)COc2ccc3ccccc3c2)cc1,nt,-1.6%,nt,nt,nt,nt
Cc1ccc(NC(=O)CSc2ncc(-c3ccccc3)n2C(=O)c2ccccc2)cc1,28.4%,-11.3%,-12.7%,?,100.4*,27.8*
Cn1cnnc1SCC(=O)c1ccc2c(c1)CCCC2,109.2%,-0.5%,-48.8%,19.2%,68.7*,32.3*
CN(Cc1cnccn1)Cc1ccccc1OCC(O)CN1CCc2ccccc2C1 (stereo not drawn),11.7µM*,0.5%,2.2%,14.2%,47.5,1.3
